# From PubChem
# An excerpt weighted towards active compounds, which were near 12% of everything screened.
# SARS PLpro yeast – SARS-CoV PLP inhibition in yeast | S. cerevisiae expressing SARS-CoV PLpro, growth rescue | Potency, µM (doses to about 32.9 µM), usual class: activators | 330,000 tested, 0.19% active | AID 485353; calls by dose curve; also: nearly all actives have a fitted effect of over 55% in size
# Pf growth 96h – P. falciparum growth inhibition at 96 hours; P. falciparum luciferase reporter growth, 96 h; AID 504834; Potency, µM (highest dose often 28.7 µM), usual class: inhibitors; 320,000 tested, 6.9% active
#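 Compounds incubated with erythrocytes infected by luciferase-expressing P. falciparum (2% hematocrit, 0.05% parasitemia final) for 96 hours, 37 C in 5% CO2. Growth inhibition scored as decreased luciferase luminescence.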
# Pf growth 48h – P. falciparum growth inhibition at 48 hours (one generation); P. falciparum luciferase growth in erythrocytes, 48 h; Potency, µM (highest dose often 28.7 µM), hits mostly inhibitors; 310,000 tested, 5.9% active
#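 In quantitative HTS format, infected erythrocytes bearing luciferase-reporter parasites were treated for a single generation at 37 C. Luminescence after adding detection reagent served as the growth measure.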
# Sm TGR block – S. mansoni TGR enzyme inhibition | purified TGR, DTNB reduction, TNB absorbance 405 nm | 360,000 tested, 3% active | Potency, µM (highest dose often 114 µM), hits mostly inhibitors | AID 485364 | Q962Y6; also: nearly all actives have a fitted effect of over 60% in size
#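 Kinetic colorimetric format: TGR-catalysed, NADPH-driven DTNB reduction monitored via TNB absorbance. Enzyme dispensed at 20 nM; compound exposure 15 min at room temperature before reaction start.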
# AmpC inh no detg – AmpC beta-lactamase inhibition without detergent; P00811; Potency, µM (doses to about 57.1 µM), most hits filed as inhibitors; AmpC nitrocefin hydrolysis, absorbance 480 nm, 0.0001% Triton; 330,000 tested, 0.52% active; also: nearly all actives have a fitted effect of over 20% in size
# Target sequence (P00811 whole entry, looked up): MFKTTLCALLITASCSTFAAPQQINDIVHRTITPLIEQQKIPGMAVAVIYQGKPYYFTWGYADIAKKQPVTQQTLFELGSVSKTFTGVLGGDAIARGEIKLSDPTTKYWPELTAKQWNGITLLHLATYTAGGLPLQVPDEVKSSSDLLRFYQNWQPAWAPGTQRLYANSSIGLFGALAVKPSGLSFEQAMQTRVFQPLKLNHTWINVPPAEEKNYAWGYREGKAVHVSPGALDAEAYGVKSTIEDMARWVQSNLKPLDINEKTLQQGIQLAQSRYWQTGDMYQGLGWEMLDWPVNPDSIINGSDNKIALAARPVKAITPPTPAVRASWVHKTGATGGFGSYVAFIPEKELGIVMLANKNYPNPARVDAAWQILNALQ
#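 20 mM phosphate pH 7.0 + 0.01% (detergent screen) or 0.0001% Triton X-100; 5.3 nM AmpC reagent; cpd preinc 15 min RT; nitrocefin (800 uM stock) to start; A480 q20 s × 4 min; Activity was normalised to no-enzyme and no-compound control wells.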
# AmpC detergent – AmpC beta-lactamase inhibition with detergent present | 370,000 tested, 0.041% active | P00811 | Potency, µM (highest dose often 114 µM), usual class: inhibitors | AmpC hydrolysis of nitrocefin, absorbance 480 nm, 0.01% Triton; also: nearly all actives have a fitted effect of over 25% in size
#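 AmpC (5.3 nM in the dispensed reagent) in 20 mM phosphate pH 7.0 with 0.01% (detergent screen) or 0.0001% Triton X-100 was preincubated with compounds for 15 min at room temperature. Nitrocefin was then added from an 800 uM solution, and hydrolysis was followed at 480 nm.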
# Hits are given with their value; – = inactive; ? = inconclusive; · = no result given; [ ] = dose if it differs, or a comment. Unless noted, calls follow the shape of the dose curve; as a rule, active = well fitted curve in the direction sought with a large enough effect; inconclusive = small, poorly fitted or top-dose-only effect, or another doubt; inactive = no such curve, though single readings can be large; an effect the other way counts as inactive or inconclusive.
SMILES,SARS PLpro yeast,Pf growth 96h,Pf growth 48h,Sm TGR block,AmpC inh no detg,AmpC detergent
COc1cccc(C2=CC(=O)C[C@H](c3ccc(F)cc3)C2)c1,–,?,2.33µM,–,–,–
COc1ccc(S(=O)(=O)N(Cc2ccccc2)Cc2nc(-c3ccccc3)no2)cc1,–,·,13µM,–,–,–
O=C(Nc1ccc2c(c1)OCCO2)NC1(C(F)(F)F)Oc2ccccc2O1,–,–,·,40µM,–,?
Cc1ccc(-c2nc(C)sc2CC(=O)NCc2ccco2)cc1,–,·,–,22µM,–,–
Cc1cccc(NS(=O)(=O)c2ccc(OCC(=O)N3CCCC3)cc2)c1,–,?,–,–,–,–
O=C(N/N=C/c1ccc[nH]1)c1ccccc1O,–,?,–,–,–,–
O=C(NCc1ccccc1F)C(=O)NCC1CCCN1S(=O)(=O)c1ccccc1 (stereo not drawn),–,?,?,–,35µM,?
O=C(C1CCCN(S(=O)(=O)c2cccc3nonc23)C1)N1CCN(c2cccc(C(F)(F)F)c2)CC1 (stereo not drawn),·,·,·,–,·,–
CC(C)n1ncc2c(C(=O)Nc3cccc(S(=O)(=O)N(C)C)c3)cc(C3CC3)nc21,–,?,12µM,–,–,–
Cc1ccc(S(=O)(=O)N2CCN(c3nc(CN4CCCC4)nc4sc(C)c(C)c34)CC2)cc1,–,?,4.7µM,–,–,–
CCOc1ccc(-c2nc(CSCC(=O)NC3CCCc4ccccc43)c(C)o2)cc1 (stereo not drawn),–,13.1µM,·,–,–,?
C[C@@H]1CN([C@H](C)CO)C(=O)Cc2cc(NS(=O)(=O)c3cn(C)cn3)ccc2O[C@H]1CN(C)S(=O)(=O)c1ccc(Cl)cc1,–,·,·,·,–,·
COC(=O)c1cnn(-c2ccc(C(=O)Nc3ccc(C(C)=O)cc3)cc2)c1N,–,?,5.22µM,–,–,–
O=C(NC(=S)N1CCN(c2nc(-c3ccccc3)cs2)CC1)c1cccnc1,–,?,10.4µM,–,–,?
COc1ccc(NC(=O)c2onc(C)c2Cl)cc1OC,–,–,·,–,–,–
CCc1noc(-c2ccc(N3CCC(C)CC3)c([N+](=O)[O-])c2)n1,·,·,·,–,·,–
O=C(N/N=C/c1ccc([N+](=O)[O-])s1)c1cccc(Br)c1,–,4.1µM,4.1µM,–,–,–
C=CCn1c(SC(C)C(=O)c2c(N)n(C)c(=O)n(C)c2=O)nnc1-c1ccoc1C (stereo not drawn),–,8.28µM,11.7µM,–,–,–
Cc1csc2ncnc(NC3CCN(Cc4ccccc4)CC3)c12,–,?,?,–,–,–
CSc1cccc(NC(=O)C2CCCN(c3ncnc4c3nc3n4CCCCC3)C2)c1 (stereo not drawn),–,–,–,–,–,?
CC/C(=C(\c1ccc(O)cc1)c1ccc(OCCN(C)C)cc1)c1ccccc1,–,·,·,–,–,–
CCOC(=O)CC1C(=O)NCCN1C(=O)c1cccc(OC)c1 (stereo not drawn),–,–,–[0.00184 µM],–,–,–
CC1CCC2C(=O)N(c3ccccc3OC(=O)c3ccccc3)C(=O)C2C1 (stereo not drawn),–,–,–,–,–,–
Cc1cc2[nH]c(=O)c(=O)[nH]c2cc1S(=O)(=O)NC1CCCCC1C (stereo not drawn),–,4.7µM,–,–,–,–
COc1ccc([N+](=O)[O-])cc1-n1cnnn1,–,1.47µM,–,–,–,–
SMILES,SARS PLpro yeast,Pf growth 96h,Pf growth 48h,Sm TGR block,AmpC inh no detg,AmpC detergent
COc1ccccc1N(CC1CO1)S(=O)(=O)c1ccc(C)cc1 (stereo not drawn),–,–,–,–,–,–
COc1ccc(N2CC(NC(=O)/C=C\c3ccc(OC)c(OC)c3)CC2=O)cc1 (stereo not drawn),·,·,·,–,·,–
CCOC(=O)C(C)CC(C)C(=O)N1CCOCCN(C(=O)C(C)CC(C)C(=O)OCC)CCOCC1 (stereo not drawn),–,–,8.3µM,–,–,–
CCN1CCN(c2ccc(S(=O)(=O)N3CCOCC3)cc2NC(=O)C(C)Oc2cccc(Cl)c2)CC1 (stereo not drawn),–,?,10µM,–,–,?
COc1ccc2cc3c(N)c(C(=O)NCc4ccco4)sc3nc2c1,–,?,–,–,0.316µM,–
COc1cc(OC)c(C2Nc3cccc4cccc(c34)N2)c(OC)c1,–,–,–,?,–,–
Cc1ccc2c(CN3CCN(Cc4ccccc4)CC3)cc(=O)oc2c1C,–,?,–,–,–,–
CN(C)S(=O)(=O)c1ccc2c(c1)/C(=C/c1cc3c([nH]1)CCCC3)C(=O)N2,·,1.3µM,2.1µM,50µM,–,?
CCOc1cc(CNCCc2ccc(S(N)(=O)=O)cc2)cc(Cl)c1OCc1ccccc1,–,13.1µM,13.1µM,–,–,–
CC1=C(C(=O)OCC2CCCO2)C(c2ccccc2OC(C)C)C2=C(CC(c3ccco3)CC2=O)N1 (stereo not drawn),–,–,3.3µM,–,–,–
O=C(O)CC1(CC(=O)N2CCC(C(=O)O)CC2)CCCC1,–,–,–,–,–,45µM
S=C(Nc1ccccc1)Nc1ccc(Cl)cc1Cl,–,–,–,25µM,–,–
O=C(C1CC1)N(Cc1nc2ccccc2c(=O)[nH]1)Cc1cccs1,–,–,1.9µM,–,–,–
N#CC(C#N)=Cc1ccccc1OCc1ccccc1,–,–,?,3.2µM,–,–
COc1cc(N=c2ssnc2Cl)c(OC)cc1Cl,–,?,–,?,–,–
CCOc1cccc(NC(=O)C2CC(=O)N(c3ccc(F)cc3)C2)c1 (stereo not drawn),–,?,–,·,–,–
COc1ccc(N(CC(=O)NCc2ccc(Cl)cc2)S(=O)(=O)c2ccccc2[N+](=O)[O-])c(OC)c1,–,–,8.3µM,–,–,–
